The full list was thinned out, with the strongest signals kept by preference.
Experiments:
Test in all cases: glycan array binding signal (z-score within array); higher = stronger binding
Settings in all cases: glycan notation: IUPAC condensed, linker removed
[1] = target: Fuc(a1-2)Gal(b1-3)GalNAc(b1-3)Gal(b1-4)Glc
Method in brief: (§1)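 Negative Z-scores can be read as non-binding. The Z-score is calculated within each array and then averaged across arrays of one protein sequence at different concentrations or buffers and across linkers. Arrays, 3228 in all, were curated from the Consortium for Functional Glycomics database and kept only where the protein sequence was available.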

[2] = target: Fuc(a1-2)Gal(b1-3)GlcNAc(b1-3)Gal(b1-4)Glc
Method in brief: as §1

Fuc(a1-2)Gal(b1-4)GlcNAc = target: Fuc(a1-2)Gal(b1-4)GlcNAc
Method in brief: as §1

Gal(a1-3)Gal(b1-4)Glc = target: Gal(a1-3)Gal(b1-4)Glc
Method in brief: as §1

[3] = target: Gal(b1-3)GalNAc(b1-3)Gal(b1-4)Glc
Method in brief: as §1

[4] = target: Gal(b1-3)[Fuc(a1-4)]GlcNAc(b1-3)Gal(b1-4)GlcNAc
Method in brief: as §1

[5] = target: Gal(b1-3)[Neu5Ac(a2-6)]GalNAc
Method in brief: as §1

[6] = target: Gal(b1-3)[Neu5Ac(a2-6)]GlcNAc(a1-4)Gal(b1-4)Glc
Method in brief: as §1

[7] = target: Gal(b1-3)[Neu5Ac(a2-6)]GlcNAc(b1-6)Gal(b1-4)Glc
Method in brief: as §1

[8] = target: Gal(b1-3)[Neu5Ac(b2-6)]GalNAc
Method in brief: as §1

[9] = target: Gal(b1-4)GlcNAc(b1-3)Gal(b1-4)Glc
Method in brief: as §1

[10] = target: Gal(b1-4)GlcNAc(b1-6)GalNAc
Method in brief: as §1

Gal3S(b1-4)Glc = target: Gal3S(b1-4)Glc
Method in brief: as §1

Gal4S(b1-4)GlcNAc = target: Gal4S(b1-4)GlcNAc
Method in brief: as §1

GalNAc(a1-3)Gal = target: GalNAc(a1-3)Gal
Method in brief: as §1

[11] = target: GlcNAc(b1-2)Gal(b1-3)GlcNAc
Method in brief: as §1

[12] = target: Man(a1-2)Man(a1-3)[Man(a1-6)]Man(a1-6)[Man(a1-2)Man(a1-3)]Man(b1-4)GlcNAc(b1-4)GlcNAc
Method in brief: as §1

[13] = target: Man(a1-3)[Man(a1-6)]Man(a1-6)[Man(a1-2)Man(a1-3)]Man(b1-4)GlcNAc(b1-4)GlcNAc
Method in brief: as §1

[14] = target: Man(a1-3)[Man(a1-6)]Man(b1-4)GlcNAc(b1-4)GlcNAc
Method in brief: as §1

[15] = target: Neu5Ac(a2-3)Gal(b1-4)GlcNAc6S
Method in brief: as §1

[16] = target: Neu5Ac(a2-3)Gal6S(b1-4)GlcNAc
Method in brief: as §1

[17] = target: Neu5Ac(a2-8)Neu5Ac(a2-8)Neu5Ac(a2-8)Neu5Ac(a2-3)[GalNAc(b1-4)]Gal(b1-4)Glc
Method in brief: as §1

[18] = target: Fuc(a1-2)[Gal(a1-4)]Gal(b1-4)GalNAc
Method in brief: as §1

[19] = target: Fuc(a1-2)[GalNAc(a1-3)]Gal(b1-4)Glc
Method in brief: as §1

Fuc(a1-3)GlcNAc = target: Fuc(a1-3)GlcNAc
Method in brief: as §1

[20] = target: Gal(b1-3)[Fuc(a1-4)]GlcNAc(b1-3)Gal(b1-4)[Fuc(a1-3)]GlcNAc
Method in brief: as §1

[21] = target: Gal(b1-4)GlcNAc(b1-2)Man(a1-3)[Gal(b1-4)GlcNAc(b1-2)Man(a1-6)]Man(b1-4)GlcNAc(b1-4)GlcNAc
Method in brief: as §1

Gal3S(b1-4)Glc6S = target: Gal3S(b1-4)Glc6S
Method in brief: as §1

Gal3S6S(b1-4)GlcNAc = target: Gal3S6S(b1-4)GlcNAc
Method in brief: as §1

Gal3S6S(b1-4)GlcNAc6S = target: Gal3S6S(b1-4)GlcNAc6S
Method in brief: as §1

Gal6S(b1-4)Glc6S = target: Gal6S(b1-4)Glc6S
Method in brief: as §1

GlcNAc(b1-3)Gal = target: GlcNAc(b1-3)Gal
Method in brief: as §1

[22] = target: GlcNAc(b1-4)Gal(b1-4)GlcNAc
Method in brief: as §1

Man(b1-4)GlcNAc = target: Man(b1-4)GlcNAc
Method in brief: as §1

[23] = target: Neu5Ac(a2-3)Gal(b1-3)GlcNAc
Method in brief: as §1

[24] = target: Neu5Ac(a2-3)Gal(b1-3)GlcNAc(b1-3)Gal(b1-4)GlcNAc
Method in brief: as §1

[25] = target: Neu5Ac(a2-3)Gal(b1-4)[Fuc(a1-3)]GlcNAc
Method in brief: as §1

[26] = target: Neu5Ac(a2-3)Gal(b1-4)[Fuc(a1-3)]GlcNAc(b1-3)Gal
Method in brief: as §1

[27] = target: Neu5Ac(a2-6)Gal(b1-4)GlcNAc
Method in brief: as §1

[28] = target: Neu5Gc(a2-6)Gal(b1-4)GlcNAc
Method in brief: as §1

B1: T7P4 (Tuber borchii) (protein)
chain: GSHIGPYMSFYASSEDVRTIEEGGRTWLVGRARRADGSWQDIKLDLDNIIGNRDGHLTWGEQNFTQSASDIRFNFEGSNVPVLRAKLRNAAGGEQESDLNLGERLTNNNGDLVFN
[1]
  glycan array binding signal (z-score): 6.04
[2]
  glycan array binding signal (z-score): 5.88
Fuc(a1-2)Gal(b1-4)GlcNAc
  glycan array binding signal (z-score): -0.207
Gal(a1-3)Gal(b1-4)Glc
  glycan array binding signal (z-score): -0.222
[3]
  glycan array binding signal (z-score): 5.7
[4]
  glycan array binding signal (z-score): -0.207
[5]
  glycan array binding signal (z-score): -0.213
[6]
  glycan array binding signal (z-score): 5.89
[7]
  glycan array binding signal (z-score): 5.74
[8]
  glycan array binding signal (z-score): -0.16
[9]
  glycan array binding signal (z-score): 2.77
[10]
  glycan array binding signal (z-score): -0.221
Gal3S(b1-4)Glc
  glycan array binding signal (z-score): -0.008
Gal4S(b1-4)GlcNAc
  glycan array binding signal (z-score): -0.202
GalNAc(a1-3)Gal
  glycan array binding signal (z-score): -0.215
[11]
  glycan array binding signal (z-score): 0.204
[12]
  glycan array binding signal (z-score): -0.213
[13]
  glycan array binding signal (z-score): -0.223
[14]
  glycan array binding signal (z-score): -0.226
[15]
  glycan array binding signal (z-score): -0.208
[16]
  glycan array binding signal (z-score): -0.213
[17]
  glycan array binding signal (z-score): -0.223

B2: FBG5 (Homo sapiens), Q8NI29 (protein)
chain: MGASVSRGRAARVPAPEPEPEEALDLSQLPPELLLVVLSHVPPRTLLGRCRQVCRGWRALVDGQALWLLILARDHGATGRALLHLARSCQSPARNARPCPLGRFCARRPIGRNLIRNPCGQEGLRKWMVQHGGDGWVVEENRTTVPGAPSQTCFVTSFSWCCKKQVLDLEEEGLWPELLDSGRIEICVSDWWGARHDSGCMYRLLVQLLDANQTVLDKFSAVPDPIPQWNNNACLHVTHVFSNIKMGVRFVSFEHRGQDTQFWAGHYGARVTNSSVIVRVRLS
[1]
  glycan array binding signal (z-score): -0.166
[18]
  glycan array binding signal (z-score): -0.19
[19]
  glycan array binding signal (z-score): 0.967
Fuc(a1-3)GlcNAc
  glycan array binding signal (z-score): 0.417
[20]
  glycan array binding signal (z-score): -0.217
[21]
  glycan array binding signal (z-score): -0.102
Gal3S(b1-4)Glc6S
  glycan array binding signal (z-score): 0.206
Gal3S6S(b1-4)GlcNAc
  glycan array binding signal (z-score): -0.009
Gal3S6S(b1-4)GlcNAc6S
  glycan array binding signal (z-score): 2.32
Gal6S(b1-4)Glc6S
  glycan array binding signal (z-score): 0.548
GlcNAc(b1-3)Gal
  glycan array binding signal (z-score): -0.119
[22]
  glycan array binding signal (z-score): -0.095
[12]
  glycan array binding signal (z-score): -0.112
Man(b1-4)GlcNAc
  glycan array binding signal (z-score): -0.205
[23]
  glycan array binding signal (z-score): -0.161
[24]
  glycan array binding signal (z-score): -0.162
[25]
  glycan array binding signal (z-score): -0.231
[26]
  glycan array binding signal (z-score): -0.244
[27]
  glycan array binding signal (z-score): -0.219
[28]
  glycan array binding signal (z-score): -0.248

Source: the supplement of paper PMC8728848
